Source: PubChem (National Center for Advancing Translational Sciences (NCATS))
NPC1 promoter act: NPC1 promoter activation; AID 485313; Potency, µM (doses to about 9.22 µM), for inactives: top-dose activation, hits mostly activators; hit rate 2.4% among 320,000; Huh7 NPC1 promoter luciferase reporter, 24 h; further: % of control where 0% means no effect; nearly all actives have a fitted effect of over 60% in size
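NPC1 promoter–luciferase Huh7 cells; 24 h compound; luminescence.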
ELG1 genotox: induces genotoxicity in HEK293T cells with luciferase-tagged ELG1. HEK293T ELG1-luciferase reporter, luminescence, 16 h. hit rate 1.3% among 330,000. AID 504466. Potency, µM (series often up to 46 µM), for the others: at the top dose activity change, positive = activation, usual class: activators; further: % of control where 0% means no effect; nearly all actives have a fitted effect of over 60% in size
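Screening used a luciferase reporter fused to human ELG1 in HEK293T cells. Luminescence was read on a CCD plate imager after 16 hr exposure and 30 min ONE-Glo incubation.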
SMN2 splice up: enhancers of SMN2 splice variant expression; HEK293 SMN2-luciferase splicing reporter, luminescence, 30-36 h; AID 1458; hit rate 2.8% among 210,000; Potency, µM (series often up to 46.1 µM), without a hit: at the top dose activity change, positive = activation, usual class: activators; further: % of control where 0% means no effect; nearly all actives have a fitted effect of over 55% in size
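HEK293 cells carry an SMN2 […]–luciferase reporter in which exon 7 inclusion puts luciferase in frame. Cells were plated 10-12 h before compound addition, then incubated 30-36 h at 37C. ONE-Glo luminescence was read; sodium butyrate at 4.5 mM final served as control.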
KinaseGlo FLuc: counter-screen: inhibitors of Kinase-Glo firefly luciferase; Kinase-Glo luciferase, ATP luminescence, 8 min; Potency, µM (highest dose often 38.3 µM), inactives show at the highest dose activity change, negative = inhibition, most hits filed as inhibitors; AID 1379; Q27757; hit rate 0.28% among 200,000; further: on the % scale 0 is the no-effect control and ±100 the full control effect; nearly all actives have a fitted effect of over 60% in size
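Luminescence was the read-out, taken after 8-minute incubation at ambient temperature. Luciferase turned over luciferin with 10 uM ATP in imidazole pH 7.2 buffer containing KCl, MgCl2, Tween 20 and BSA.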
Rab9 prom act: Rab9 promoter activation; Huh7 Rab9 promoter-luciferase reporter, luminescence, 24 h; Potency, µM (top dose mostly 9.22 µM), for the others: at the highest dose activation, negative = inhibition, usual class: activators; hit rate 2.8% among 320,000; further: % of control where 0% means no effect; nearly all actives have a fitted effect of over 60% in size
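Using Huh7 cells stably transfected with Rab9 promoter–luciferase, compounds were incubated 24 h at 37 °C, 5% CO2; luciferase luminescence was read 10 min after reagent addition.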
FLuc counter: inhibits or activates purified firefly luciferase, miR-21 counter-screen; P08659; purified FLuc, Km substrates, luminescence inhibition; Potency, µM (highest dose often 57.5 µM), for the others: at the top dose activity change, negative = inhibition, hits mostly inhibitors; hit rate 6.9% among 360,000;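 further: plate controls were vehicle for no effect and reference inhibitor for full effect; nearly all actives have a fitted effect of over 55% in size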
Target sequence (P08659 whole entry, looked up): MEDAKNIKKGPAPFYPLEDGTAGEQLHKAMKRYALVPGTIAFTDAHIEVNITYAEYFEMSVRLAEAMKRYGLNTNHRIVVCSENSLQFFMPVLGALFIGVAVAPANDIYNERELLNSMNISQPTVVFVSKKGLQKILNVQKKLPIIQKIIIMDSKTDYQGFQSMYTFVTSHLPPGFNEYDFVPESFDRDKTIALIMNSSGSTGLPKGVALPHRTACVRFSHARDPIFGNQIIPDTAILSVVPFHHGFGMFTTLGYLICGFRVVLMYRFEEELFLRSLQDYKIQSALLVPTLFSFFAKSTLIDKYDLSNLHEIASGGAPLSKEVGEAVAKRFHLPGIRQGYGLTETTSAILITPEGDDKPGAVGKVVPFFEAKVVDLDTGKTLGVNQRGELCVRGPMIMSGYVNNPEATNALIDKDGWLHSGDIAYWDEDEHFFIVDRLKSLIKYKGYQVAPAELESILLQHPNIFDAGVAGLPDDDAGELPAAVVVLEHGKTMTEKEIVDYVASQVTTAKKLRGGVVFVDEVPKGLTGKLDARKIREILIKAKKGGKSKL
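Purified P. pyralis luciferase, 10 nM final, with Km-level 10 uM D-luciferin and 10 uM ATP in 50 mM Tris acetate pH 7.5, 10 mM Mg acetate, 0.01% Tween-20, 0.05% BSA; 6-point qHTS titration about 60 µM downward; luminescence read.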
An asterisk follows results filed as active; ? = inconclusive; / = no result shown; [ ] = dose if it differs, or a comment. Compounds with a hit are over-represented: about 7.4% of the library has one in this group of screens. The call rests on the fitted dose curve; in most records, active means well fitted curve in the direction sought with a large enough effect; inconclusive means small, poorly fitted or top-dose-only effect, or another doubt; inactive means no such curve, though single readings can be large; an effect the other way counts as inactive or inconclusive. Potency means the concentration at half of the fitted maximal effect.

SMILES	NPC1 promoter act	ELG1 genotox	SMN2 splice up	KinaseGlo FLuc	Rab9 prom act	FLuc counter
c1nnc(-c2ccc3c(c2)OCO3)o1	-1.1%	1.3%	0.5%	1.4%	-0.8%	-4.6%
C/C(=N\NC(=O)c1c(Cl)c(C)nn1C)c1cccc(NC(=O)COc2ccc(Cl)cc2)c1	?	3.2%	13.4%	-0.2%	26.2%	8.49µM*
COc1cc(-c2cc(OC)c3c(C)oc(C)c3c(=O)c2)ccc1OC(=O)c1cccc(Cl)c1	/	/	/	/	/	-8.6%
O=C(/C=C/c1ccc2c(c1)OCO2)Nc1nc(-c2ccc(F)cc2)cs1	-1.1%	0.0%	-60.9%	0.2%	-1.1%	?
CC(=O)c1ccc(NC(=O)CCc2c(C)nn(-c3ccc(N4CCCCC4)nn3)c2C)cc1	/	/	/	/	/	8.49µM*
Nc1ccccc1C#Cc1ccccc1	?	?	31.6%	-8.8%	25.8%	6.75µM*
COc1ccc(OCc2cc(C(=O)N(C)CCC3CCOCC3)no2)c(Cl)c1	?	?	/	/	?	16.9µM*
O=C(CSCc1ccccc1Cl)NN=C1CCCCCC1	-2.9%	-1.5%	-2.6%	3.7%	-0.9%	?
NCCC[C@H](N)CC(=O)N[C@H]1CNC(=O)[C@@H]([C@@H]2C[C@H](O)N=C(N)N2)NC(=O)/C(=C/NC(N)=O)NC(=O)[C@@H](CO)NC(=O)[C@@H](CO)NC1=O	/	/	0.5%[20.6 µM]	0.7%[17.1 µM]	/	/
CCCCCCCCCCCCCCC/C=C/[C@@H](O)[C@H](NC(=O)CCCCCCCCCCCCC)OC (tested in a mixture with another compound)	/	/	-8.0%	-5.1%	/	/
Cc1cc(NCc2ccccn2)nc2ccccc12	10.5%	7.2%	4.7%	-2.4%	6.3%	?
CCOc1ccc(C(=O)c2cn(Cc3ccccc3)c3c(F)cc(F)cc3c2=O)cc1	/	/	-19.8%	/	/	-5.3%
C/C(=N\NC(=O)c1ccoc1C)c1ccccc1	2.51µM*	?	/	/	2µM*	10.7µM*
COc1ccc(C(=O)OCC(=O)c2ccc[nH]2)cc1	?	?	/	/	?	26.9µM*
Cc1c2cnn(CC(=O)N3CCCCC3)c(=O)c2c(C)n1Cc1ccc(Cl)cc1	/	/	-11.9%	/	/	0.1%
COc1ccc2cc(-c3ccn[nH]3)ccc2c1	2.24µM*	5.8µM*	/	/	1.78µM*	1.35µM*
CCN(CC)C(=O)Cn1c(=O)n(CCCCCC(=O)NCc2ccc(C)cc2)c(=O)c2sccc21	/	/	-7.5%	/	/	1.5%
O=C(O)C1CC(=O)N(c2ccc(OCc3ccccc3Cl)cc2)C1 (stereo unspecified)	3.3%	1.9%	6.2%	1.7%	1.6%	?
CC1(C)NC(=O)N(CCCCOc2ccc3ccccc3c2Cl)C1=O	?	?	-12.3%	-4.0%	15.6%	21.3µM*
COc1ccc(NC(=O)/C(C#N)=C/c2cc(C)n(-c3ccc(F)cc3)c2C)cc1	/	/	3.4%	/	/	?
COc1ccccc1C(=O)Nc1ccc(OCC(=O)N2CC(C)OC(C)C2)cc1 (stereo unspecified)	-0.3%	9.0%	/	/	-5.2%	5.36µM*
COc1ccccc1-c1c(C)nn2c(N3CCN(c4ccc(F)cc4)CC3)cc(C)nc12	/	/	/	/	/	-0.4%
CCC(=O)Nc1c(C(=O)Nc2ccc3c(c2)OCCO3)oc2ccccc12	?	9.8%	15.8µM*	1.4%	2.82µM*	?
O=C(NC12CC3CC(CC(C3)C1)C2)c1cccc(OC(F)F)c1	25.3%	0.2%	/	/	1.9%[1.84 µM]	15.1µM*
CC(=O)N1c2ccccc2CC1C(=O)N1CCN(c2cc(Cl)ccc2C)CC1 (stereo unspecified)	/	/	/	/	/	2.5%
SMILES	NPC1 promoter act	ELG1 genotox	SMN2 splice up	KinaseGlo FLuc	Rab9 prom act	FLuc counter
O=C1c2ccccc2-c2onc3c(Oc4ccccc4)cc(O)c1c23	8.6%	?	11.2µM*	-10.6%	0.7%	?
CN(C)c1ccc(C=Nc2ccccc2C(N)=O)cc1	3.16µM*	10.3µM*	12.6µM*	-21.3%	0.794µM*	1.51µM*
COc1ccc(CNC(=O)c2ccc3ccccc3n2)cc1	14.1%	13.5%	/	/	15.2%	26.9µM*
O=C(Nc1ccc2c(c1)OCCO2)NC1CCCCC1	0.631µM*	1.64µM*	10µM*	-1.8%	0.562µM*	3.79µM*
COc1cc(NC(=O)c2ccc3c(c2)OCO3)ccc1NC(=O)C(C)C	18.3%	9.3%	-18.6%	-6.9%	4.2%	15.1µM*
COc1cc(C(=O)N2CCC(c3nc4ccccc4o3)CC2)cc(OC)c1OC	/	/	/	/	/	-2.2%
O=[N+]([O-])c1ccc(/C=N/Nc2nc3ccccc3o2)cc1	2µM*	?	/	/	2µM*	-21.3%
Cc1cc(=O)oc2cc(NC(=O)c3ccccc3OC(F)F)ccc12	3.98µM*	?	/	/	3.16µM*	?
O=c1oc(-c2cccs2)nc2sc3c(c12)CCCC3	15.4%	1.4%	?	-24.5%	4.4%	2.39µM*
COc1ccc(OCc2cc(C(=O)NC3CCc4ccccc43)no2)c(Cl)c1 (stereo unspecified)	-6.1%	-4.0%	/	/	0.5%	-3.1%
COc1ccc(C(=O)Nc2cc3c(cc2Cl)OCCCO3)cc1	2µM*	?	?	-3.0%	3.55µM*	9.53µM*
COc1ccc2c(CNC3CCCCCC3)c(C(=O)O)n(Cc3ccccc3F)c2c1	/	/	/	/	/	-10.5%
O=C(Nc1nccs1)c1ccc(COc2ccccc2)o1	2.51µM*	?	/	/	4.47µM*	?
CC[C@H](/C=C/[C@@H](C)[C@H]1CC[C@H]2C3CC=C4C[C@@H](O)CC[C@]4(C)C3CC[C@]12C)C(C)C (stereo partly specified)	/	/	/	1.9%	/	/
COC(=O)c1cc(C(=O)Nc2nc3ccccc3[nH]2)cc([N+](=O)[O-])c1	16.6%	0.0%	/	/	3.8%	4.78µM*
CCOc1ccc(-c2oc3cc(Cl)ccc3c(=O)c2O)cc1OC	/	/	-2.9%	/	/	4.7%
Cc1ccc(CCNC(=O)NC(C)(C)C)cc1	?	13.1%	3.55µM*	2.2%	?	?
CCc1cc2c(cc3c(=O)n(CC(=O)NCCc4ccccc4)ncn32)s1	/	/	0.4%	/	/	0.8%
O=[N+]([O-])c1ccc(Cc2nnc(-c3ccc(F)cc3)o2)cc1	?	-4.3%	4.9%	12.2%	1µM*	-11.5%
CC(C)c1ccc(C(=O)NC2=NCCS2)cc1	0.562µM*	1.64µM*	2µM*	-3.1%	0.398µM*	1.9µM*
c1ccc2nc(-c3ccc4c(c3)OCO4)ccc2c1	0.562µM*	2.59µM*	12.6µM*	-26.4%	0.316µM*	0.953µM*
COCCn1c(C)cc(C(=O)CN2C(=O)NC3(CCCCCCC3)C2=O)c1C	3.16µM*	?	?	-2.9%	3.98µM*	15.1µM*
O=S(=O)(Nc1nc2ccccc2nc1N1CCc2ccccc2C1)c1ccc(Br)cc1	-2.1%	?	?	-8.0%	-2.3%	15.1µM*
Cc1ccccc1N=C1NC(=O)/C(=C/c2cccn2C)S1	-0.8%	0.3%	/	/	-6.1%	?
O=c1c2ccccc2nc2ccc(N3CCOCC3)nn12	?	?	?	-23.4%	?	16.9µM*
COc1cc(C(=O)NCc2cn3ccccc3n2)cc(OC)c1OC	-4.4%	6.2%	8.2%	2.6%	-3.1%	-1.8%
